An excerpt weighted towards active compounds, which were near 6.8% of everything screened.
Spn PMK inh – blocks S. pneumoniae phosphomevalonate kinase. purified PMK, PK/LDH-coupled NADH absorbance 340 nm. inhibition, % at 10 µM. actives 0.49% (n = 65,000). AID 539;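 active = top-ranked compounds by inhibition in the single 10 µM screen, taking a fixed number of the strongest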
Abs 340nm – compound absorbs light at 340 nm | compound absorbance at 340 nm, fold over control | fold change at 10 µM | 65,000 tested, under 10 active;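 active = at 10 µM dose, initial 340 nm absorbance at least 2 fold that of control wells; inactive = change under 2 fold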;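 note: initial absorbance extrapolated from kinetic A340 decline of NADH oxidation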
NADH coupling – inhibitors of enzymes used to reach an NAD/NADH endpoint; coupled PK/LDH NADH assays, four targets; IC50, µM (top dose mostly 10 µM); actives 0.02% (n = 65,000);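 active = single-dose screening hits from any of four coupled enzyme assays that gave an IC50 when retested across doses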;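 note: the DPM-DC format reads NADH fluorescence rather than 340 nm absorbance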
DPM-DC inhibit – inhibitors of Streptococcus pneumoniae diphosphomevalonate decarboxylase; AID 556; actives 0.49% (n = 65,000); calls only at 10 µM; purified DPM-DC, PK/LDH coupled NADH fluorescence;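 active = the 320 compounds with the highest percent inhibition in the single-dose primary screen, excluding strongly autofluorescent ones, cut at about 32% in these data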;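 note: kinetic rate of NADH fluorescence loss reporting ADP formed by the decarboxylase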
Fluor 339 460 – intrinsic fluorescence of library compounds, ex339/em460 – biochemical, MLSMR library, data from DPM-DC assay, artefact control, profiling panel. actives 5.5% (n = 65,000). compound autofluorescence, ex339/em460 nm, NADH buffer; hits give high values; 1 = no-compound wells, NADH background. fluorescence fold increase at 10 µM;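 active = at 10 µM, mean starting fluorescence two-fold or more over control wells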;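 note: signal is the first read of a kinetic run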
Spn MK inh – S. pneumoniae mevalonate kinase inhibition; purified MK, PK/LDH-coupled NADH absorbance 340 nm; inhibition, % at 10 µM; actives 0.48% (n = 65,000); AID 555;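 active = ranked among the strongest by inhibition in the single 10 µM screen, a fixed top-ranked set picked for dose follow-up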
Of the large screens only hits and unclear results are named; the others gave an inactive call; [ ] = another dose, or the depositor's remark.

Cc1oc2c(O)c(O)ccc2c(=O)c1-c1cnn(-c2ccccc2)c1	none
CCn1c2ccccc2c2cc(C3C(C#N)=C(C)NC(C)=C3C#N)ccc21	Fluor 339 460 4.75 (not shown: DPM-DC inhibit)
Cc1cc(NC(=O)c2ccc3c(c2)C(=O)N(C2CCCCC2)C3=O)no1	none
Cc1c(NC(=O)c2ccc3c(c2)OCO3)cccc1-c1nc2ccccc2o1	none
COc1cccc(-c2cc(C(F)(F)F)nc(N3CCCCC3)n2)c1	none
Cc1cc(C)c2c(n1)nn1c(N3CCN(c4ccccc4C)CC3)cc(C)nc21	Fluor 339 460 2.8 (not shown: DPM-DC inhibit)
CCN(CC)C(=O)Oc1ccc2c(=O)c(-c3ccc(OC)cc3)c(C)oc2c1	none
Cc1ccc2cc(CN(CCN3CCOCC3)C(=O)NCc3ccccc3)c(=O)[nH]c2c1C	Fluor 339 460 2.1
Fc1ccc2c(c1)[C@H]1OCC[C@H]1[C@@H](c1ccco1)N2	Fluor 339 460 2.67
CSc1nnc(NC(=O)C2CCCCC2)s1	none (no result: Spn PMK inh)
CCN1CCN(C(c2cc3cc4c(cc3[nH]c2=O)OCO4)c2nnnn2C(C)(C)CC)CC1 (centres undefined)	Fluor 339 460 4.01 (not shown: DPM-DC inhibit)
COc1ccc2c(c1)cc1n2CCN=C1N	Fluor 339 460 2.82
Cc1cc2nc(NC3=NCN(Cc4ccc5c(c4)OCO5)CN3)nc(C)c2cc1C	none
CCOC(=O)c1oc2ccc(Br)cc2c1CSc1nnc(C)s1	none
Cn1nnnc1Sc1ncnc2scc(-c3ccccc3)c12	none
Cc1ccccc1CS(=O)(=O)CCC(=O)N1CCN(c2ccc(N3CCOCC3)nn2)CC1	Fluor 339 460 3.4 (not shown: DPM-DC inhibit)
COCCOC(=O)c1c(C)oc2ccc(OC(=O)c3c(OC)cccc3OC)cc12	none
Cc1cc(NCCN2CCOCC2)n2ncc(-c3ccc(Cl)cc3)c2n1	Fluor 339 460 3.27 (not shown: DPM-DC inhibit)
COc1cc2nc3c4ccccc4n(CC#N)c3nc2cc1OC	Fluor 339 460 3.8 (not shown: DPM-DC inhibit)
COc1ccc(-c2c(C)nn3c(N4CCN(Cc5ccccc5)CC4)cc(C)nc23)cc1OC	none
Cc1sc(NC(=O)CSc2nnc(C)c(=O)[nH]2)c(C#N)c1C	none
Cc1nc(-c2cnn(-c3ccccc3)c2)c2cc(C)oc2n1	DPM-DC inhibit active[fluoresces], Fluor 339 460 2.66
COc1ccc(C(=O)Nc2ccc(S(=O)(=O)N3CCCCC3)cc2)cc1OC	none
O=CN1CC(=O)N(c2ccccc2)c2c([nH]c3ccccc23)C1	none
O=C(Cn1c(=O)oc2ccccc21)N1CCN(c2ccc(N3CCOCC3)nn2)CC1	Fluor 339 460 2.1 (not shown: DPM-DC inhibit)
COc1ccc(-c2nc(N)n(C(C)=O)n2)cc1	none
O=C(Nc1c(C(=O)O)[nH]c2ccccc12)NC1CCCCC1	Fluor 339 460 3.9 (not shown: DPM-DC inhibit)
COC(=O)c1[nH]c2cccc(OC)c2c1NC(=O)CCN1CCC(C(N)=O)CC1	Fluor 339 460 2.9
Cc1ccc(CNC(=O)C2CCN(S(=O)(=O)c3c(C)noc3C)CC2)cc1	Spn MK inh active
O=C(c1ccc2ccccc2c1)N1CCN(c2ccc(O)cc2)CC1	Spn PMK inh 26
CC(=O)/C=C(\C)Nc1ccc(-c2cnc(-c3ccccc3)o2)cc1	Fluor 339 460 2.24 (not shown: DPM-DC inhibit)
COc1ccc(OC)c(-c2nc3c(C)n[nH]c(=O)c3[nH]2)c1	none
CC1=C(C(=O)Nc2ccccc2)C(c2ccc3c(c2)OCO3)C2=C(CCCC2=O)N1 (centres undefined)	Fluor 339 460 2.22
Cc1ccc2c(c1)c1c(n2CC(O)Cn2c(C)nc3ccccc32)/C(=N\O)CCC1 (centres undefined)	none
COCCNc1oc(-c2ccc(C)cc2)nc1C#N	Fluor 339 460 2.49 (not shown: DPM-DC inhibit)
c1ccc(COc2ccc(Nc3ncnc4nc[nH]c34)cc2)cc1	none
COc1ccc(-c2cc3ccccc3n2CC(O)CN2CCN(CCO)CC2)cc1 (centres undefined)	none
COC(=O)c1[nH]c2cccc(OC)c2c1NC(=O)CCN1CCN(c2ccccc2F)CC1	Fluor 339 460 3.1
Cc1nc2ccc(N)cc2c(=O)n1Cc1ccc(Cl)cc1	Fluor 339 460 3.7 (not shown: DPM-DC inhibit)
CCc1nnc(NC(=O)CSc2nnc(Cc3ccccc3)n2Cc2ccccc2)s1	none
Cc1c(C)[n+](=O)c(-c2cccs2)c(C)n1[O-]	none
CCc1cc(=O)oc2cc(C)c3c(C)coc3c12	Fluor 339 460 2.43
Cn1c(=O)c2c(n(C)c1=O)=NC1(CCCCC1)ON=2	none
Cc1ccc(-c2csc3nnc(SCC(=O)N4CCN(Cc5ccccc5)CC4)n23)cc1	none
CCOC(=O)N1CCC(N2C(=O)c3ccccc3C2Nc2ccc(Cl)cn2)CC1 (centres undefined)	none
Cc1c(C(=O)c2no[n+]([O-])c2C(=O)c2cnn(C)c2C)cnn1C	none
Cc1cc(O)c(C=Nc2cccc(Cl)c2)c(=O)o1	DPM-DC inhibit active
CCOC(=O)c1nnn(-c2nonc2N)c1-c1cccs1	none
C=CCn1cnc2c(NCc3ccccc3)ncnc21	Spn MK inh active
C=CCn1c(NC(=O)c2ccco2)c(S(=O)(=O)c2ccccc2)c2nc3ccccc3nc21	Fluor 339 460 3.8 (not shown: DPM-DC inhibit)
CCC(C)(C)NC(=O)C(c1ccco1)N(C(=O)c1csnn1)c1cccc(F)c1 (centres undefined)	none
CCOC(=O)c1sc2nc(NC(=O)c3cccs3)sc2c1C	Fluor 339 460 2.08 (not shown: DPM-DC inhibit)
Cc1cc(C)c2c(N)c(C(=O)N3CCCCCC3)sc2n1	Fluor 339 460 2.16
Cc1cc(C)n2nc(C(=O)NCc3ccco3)nc2n1	none
COCCn1c(C)cc(C(=O)CSc2nnc3scc(-c4ccc(Cl)cc4)n23)c1C	none
O=C(N=C1SCC(=O)N1c1ccccc1Cl)c1ccco1	none
COc1ccc(N2CCN(C(=O)c3cn(C4CCCC4)c(=O)c4c3c3ccccc3n4C)CC2)cc1	none
CCOC(=O)c1c(NC(=O)c2cccs2)sc(C)c1CC	Fluor 339 460 2.21 (not shown: DPM-DC inhibit)
CCCCn1c(=O)[nH]c(=O)c2c1nc(-c1ccc(C#N)cc1)n2C1CCCC1	Fluor 339 460 5.17 (not shown: DPM-DC inhibit)
O=c1[nH]c2cc3c(cc2cc1C(c1nnnn1CC1CCCO1)N1CCCC1)OCO3 (centres undefined)	Fluor 339 460 4.79 (not shown: DPM-DC inhibit)
